# Screening results from PubChem.
# Pol beta inh: qHTS Assay for Inhibitors of DNA Polymerase Beta; Pol beta primer extension/strand displacement, fluorescence kinetic; hit rate 1.3% among 340,000; P06746; Potency, µM (titrated, usually from 114 µM), for inactives: at the highest dose activity change, negative = inhibition, most hits filed as inhibitors; AID 485314, 2010; also: potency is read from the fitted curve at half-maximal effect; % is scaled to controls: 0 for no effect and ±100 for the full control effect
#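 Pol beta (10 nM) was preincubated with compound for 15 min at room temperature. The reaction was then started with 50 nM substrate and read immediately and after a further 10 min at room temperature.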
# POLI inh: qHTS for Inhibitors of Polymerase Iota; Pol iota fluorescent replication assay, 10 min; Potency, µM (series often up to 115 µM), inactives show top-dose activity, negative = inhibition, usual class: inhibitors; hit rate 1% among 390,000; also: potency is read from the fitted curve at half-maximal effect
#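 Pol iota at 10 nM preincubated 15 min with compounds at room temperature; reaction started with fluorescent substrate, 50 nM final. Fluorescence read kinetically at 0 and 10 min; buffer-only wells as negative control.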
# Pol eta inh-1: qHTS for Inhibitors of Polymerase Eta. recombinant Pol eta, fluorescent DNA replication assay. DNA polymerase eta (Homo sapiens), Q9Y253. Potency, µM (top dose mostly 114 µM), for inactives: top-dose activity change, negative = inhibition, usual class: inhibitors. AID 588591, 2011. hit rate 1.2% among 390,000; also: potency is read from the fitted curve at half-maximal effect; % is scaled to controls: 0 for no effect and ±100 for the full control effect
#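 Pol eta (10 nM) was preincubated with compounds for 15 min at room temperature, after which fluorescent replication substrate (50 nM final) was added to start the reaction. Fluorescence was read kinetically at 0 and 10 min.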
# WRN helicase inh: qHTS for Inhibitors of WRN Helicase | WRN helicase unwinding, fluorescent forked duplex, kinetic | hit rate 0.46% among 360,000 | Potency, µM (titrated, usually from 114 µM), inactives show top-dose activity change, negative = inhibition, usual class: inhibitors | AID 651768, 2012; also: potency is read from the fitted curve at half-maximal effect; % is scaled to controls: 0 for no effect and ±100 for the full control effect; nearly all actives have a fitted effect of over 55% in size
# Target sequence (Q14191 whole entry, looked up): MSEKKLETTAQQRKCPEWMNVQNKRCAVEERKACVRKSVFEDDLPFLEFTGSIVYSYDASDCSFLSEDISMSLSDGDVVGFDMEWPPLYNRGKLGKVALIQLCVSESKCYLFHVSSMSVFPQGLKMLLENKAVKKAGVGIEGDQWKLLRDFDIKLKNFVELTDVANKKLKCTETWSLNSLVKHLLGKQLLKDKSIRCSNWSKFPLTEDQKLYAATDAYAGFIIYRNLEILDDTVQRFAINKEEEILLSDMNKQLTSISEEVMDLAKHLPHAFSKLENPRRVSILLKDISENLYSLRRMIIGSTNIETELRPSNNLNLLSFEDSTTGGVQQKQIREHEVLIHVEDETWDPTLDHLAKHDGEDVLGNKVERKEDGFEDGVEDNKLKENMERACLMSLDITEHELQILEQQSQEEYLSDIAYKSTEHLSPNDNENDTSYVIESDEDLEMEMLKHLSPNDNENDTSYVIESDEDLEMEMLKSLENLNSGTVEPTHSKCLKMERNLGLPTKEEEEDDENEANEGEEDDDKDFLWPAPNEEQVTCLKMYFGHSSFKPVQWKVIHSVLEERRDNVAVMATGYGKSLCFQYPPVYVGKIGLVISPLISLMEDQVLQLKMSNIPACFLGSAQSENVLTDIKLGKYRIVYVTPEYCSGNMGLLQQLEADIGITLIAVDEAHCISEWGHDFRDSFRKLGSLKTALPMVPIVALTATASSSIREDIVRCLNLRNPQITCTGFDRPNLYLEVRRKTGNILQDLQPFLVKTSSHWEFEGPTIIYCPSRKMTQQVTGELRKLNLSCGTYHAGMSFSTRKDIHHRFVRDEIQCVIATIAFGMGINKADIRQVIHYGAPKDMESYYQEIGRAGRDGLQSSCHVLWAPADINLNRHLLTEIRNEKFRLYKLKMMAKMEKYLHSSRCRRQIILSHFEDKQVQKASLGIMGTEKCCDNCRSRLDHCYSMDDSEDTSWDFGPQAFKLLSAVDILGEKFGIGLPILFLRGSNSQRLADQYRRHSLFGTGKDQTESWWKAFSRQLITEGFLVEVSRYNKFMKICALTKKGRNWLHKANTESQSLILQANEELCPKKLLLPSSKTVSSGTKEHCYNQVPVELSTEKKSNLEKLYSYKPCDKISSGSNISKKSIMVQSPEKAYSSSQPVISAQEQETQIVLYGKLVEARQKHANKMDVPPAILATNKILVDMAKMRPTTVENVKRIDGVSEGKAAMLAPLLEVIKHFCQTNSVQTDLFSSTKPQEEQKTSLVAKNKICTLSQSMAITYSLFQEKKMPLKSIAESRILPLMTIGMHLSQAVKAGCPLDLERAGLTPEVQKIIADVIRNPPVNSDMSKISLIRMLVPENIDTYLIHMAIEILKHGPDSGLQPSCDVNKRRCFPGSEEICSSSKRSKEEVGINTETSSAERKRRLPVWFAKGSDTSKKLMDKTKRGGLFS
#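 Kinetic red-fluorescence monitoring (525/598 nm) tracks WRN helicase activity after 100 nM fluorophore-quencher forked duplex and 2 mM ATP are added to 20 nM enzyme pretreated 15 min at room temperature with compound.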
# Pol kappa inh-1: qHTS for Inhibitors of Polymerase Kappa; DNA polymerase kappa (Homo sapiens), Q9UBT6; purified Pol kappa, fluorescent DNA synthesis assay, 10 min; Potency, µM (highest dose often 107 µM), for inactives: at the highest dose activity, negative = inhibition, hits mostly inhibitors; hit rate 0.53% among 400,000; also: potency is read from the fitted curve at half-maximal effect; % is scaled to controls: 0 for no effect and ±100 for the full control effect
#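 Kinetic fluorescence readout at 0 and 10 min followed reaction start with substrate at 50 nM final. Beforehand, enzyme (10 nM Pol kappa) stood 15 min with compound at room temperature; buffer-only wells were negative controls.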
# GALK inh confirm: Confirmation Assay for Inhibitors of Human Galactokinase (GALK). purified GALK, Kinase-Glo ATP depletion luminescence. Potency, µM (doses to about 115 µM), for the others: at the top dose activity, negative = inhibition, most hits filed as inhibitors. shares compounds with Pol eta inh-1. hit rate 70% among 150. AID 2015, 2009
# Redox cycling: Confirmatory Assay for Inhibitors of Human Galactokinase (GALK): Phenol-HRP redox assay counterscreen | Potency, µM (titrated, usually from 115 µM), without a hit: at the highest dose activity change, negative = H2O2 signal, usual class: inhibitors | Phenol red-HRP H2O2 redox cycling, absorbance 600 nm | hit rate 40% among 150 | shares compounds with Pol eta inh-1 | AID 2035, 2009
# HEK293 viability: Secondary Assay for Inhibitors of Human Galactokinase (GALK): HEK-293 Cell Viability Assay. shares compounds with Pol eta inh-1. hit rate 10% among 170. HEK-293 viability, ATP luminescence (CellTiter-Glo), 24/48 h. Potency, µM (highest dose often 46.1 µM), for inactives: top-dose activity change, negative = cytotoxicity, actives largely listed as inhibitors. AID 2547, 2010; also: potency is read from the fitted curve at half-maximal effect; % is scaled to controls: 0 for no effect and ±100 for the full control effect
# Pol kappa inh-2: qHTS for Inhibitors of Polymerase Kappa: Confirmatory Assay for Cherry-picked Compounds; Potency, µM, most hits filed as inhibitors; hit rate 76% among 920; AID 720501, 2013; shares compounds with Pol eta inh-1; purified Pol-kappa, fluorescent strand-displacement substrate; also: potency is read from the fitted curve at half-maximal effect
# Pol eta inh-2: qHTS for Inhibitors of Polymerase Eta: Confirmatory Assay for Cherry-picked Compounds; Pol eta primer extension, TAMRA/BHQ fluorescence, 10 min; shares compounds with Pol eta inh-1; AID 720502, 2013; hit rate 64% among 2,600; Potency, µM, hits mostly inhibitors; also: potency is read from the fitted curve at half-maximal effect
# * hit, by the source's call; ? = inconclusive; . = no result shown; [ ] = remark or other dose. Sampled rows, rich in hits. Any-hit rate of the full collection: about 2.3%. Calls follow the shape of the dose curve; as a rule, active = well fitted curve in the direction sought with a large enough effect; inconclusive = small, poorly fitted or top-dose-only effect, or another doubt; inactive = no such curve, though single readings can be large; an effect the other way counts as inactive or inconclusive.
SMILES,Pol beta inh,POLI inh,Pol eta inh-1,WRN helicase inh,Pol kappa inh-1,Pol eta inh-2,others
CCCN1C(=O)c2[nH]nc(-c3ccccc3O)c2C1c1cccc(OCc2ccccc2)c1 (centres undefined),1%,-28%,-21%,.,6%,.,
O=C(COC(=O)CNC(=O)c1ccc([N+](=O)[O-])o1)Nc1ncc(C(F)(F)F)cc1Cl,.,8%,-12%,3%,-17%,.,
O=C(c1ccc2c(c1)CCN2S(=O)(=O)c1ccc(Cl)cc1)N1CCN(c2ccc(F)cc2)CC1,23%,-3%,-12%,.,-3%,.,
O=C(CCS(=O)(=O)c1ccc(Br)cc1)Nc1cc(F)ccc1F,18µM*,-6%,?,-21%[57.1 µM],?,.,Pol kappa inh-2=42*
CC(C)(C)n1ncc2c(=O)n(Cc3ccc(Cl)c(C(F)(F)F)c3)cnc21,.,9%,.,.,1%,.,
COc1ccc2oc(=O)cc(CN3CCN(c4ccccc4F)CC3)c2c1,13%,11%,19%,.,-6%,.,
CC(C)(C)C1CCc2oc3ccc(NS(=O)(=O)c4ccc(C(=O)O)cc4)cc3c2C1 (centres undefined),?,?,?,.,?,.,Pol kappa inh-2=?
O=c1[nH]cc(C#Cc2ccccc2)c2ncncc12,.,14%,.,.,-18%,.,
CN1CC[C@H](c2c(O)cc(O)c3c(=O)cc(-c4ccccc4Cl)oc23)[C@@H](O)C1,.,?,.,.,-21%,.,
COc1cc(/C=C/c2ccc(O)cc2)cc(OC)c1,-27%,-8%,-5%,0%,-1%,.,
CCCCC1(C)OC(=O)C(=Cc2ccc(-c3ccc(Cl)c(C(=O)O)c3)o2)C(=O)O1 (centres undefined),16µM*,?,20µM*,?,?,27*,
O=C(O)CCCCCn1c(SCC(=O)c2ccc(O)c(O)c2)nc2ccsc2c1=O,40µM*,?,2.8µM*,?,?,17*,Pol kappa inh-2=7.5*
COc1ccc(-n2cc(-c3ccccc3)c3c(N4CCN(CCO)CC4)ncnc32)cc1,-24%,1%,-15%,-9%,-5%,.,GALK inh confirm=-9%;Redox cycling=-1%;HEK293 viability=-17%
COC(=O)c1c(NC(=O)COC(=O)c2ccccc2O)sc2c1CCCCC2,-7%,92%,-4%,2%[57.1 µM],1%,.,
O=C(CCN1C(=O)/C(=C/c2cccs2)SC1=S)Nc1ccc(C(=O)O)cc1,32µM*,?,45µM*,-3%[11.6 µM],-4%,.,Pol kappa inh-2=75*
O=C(N/N=C/c1oc(O)c2ccccc12)c1ccccc1O,20%,-14%,-3%,-8%,-22%,.,
CNc1c(Br)cc(/C=C2\C=C(C(O)c3cc(Br)c(NC)c(Br)c3)c3ccccc32)cc1Br (centres undefined),.,35%,.,.,4%,.,
Cc1cc(=O)[nH]c(SCC(=O)c2ccccc2)c1C#N,-18%,5%,-14%,-11%,-9%,.,
N#C/C(=C\c1ccc(-c2ccc(Br)cc2)o1)C(=O)Nc1ccccc1O,33%,-9%,.,.,-8%,.,
Cc1cc(/C=C\c2nc(O)c([N+](=O)[O-])c(=O)[nH]2)c(C)n1-c1ccccc1,25µM*,28µM*,22µM*,?,89µM*,?,
Cc1ccc(S(=O)(=O)/N=C2/NC(=O)/C(=C\c3cc(Br)cc(Br)c3O)S2)cc1,?,?,22µM*,20µM*,-35%,.,GALK inh confirm=24µM*;Redox cycling=-2%;HEK293 viability=8%
CCCS(=O)(=O)c1c(S(=O)(=O)CCC)c2cc(C(C)(C)C)ccn2c1C(=O)c1ccc(OC)c(OC)c1,0%,-2%,3%,.,11%,.,
CC1=NN(c2ccccc2)C(=O)/C1=C/c1c(O)n(-c2ccc(F)c(Cl)c2)[nH]c1=O,?,-28%,28µM*,?,?,.,GALK inh confirm=30µM*;Redox cycling=5%;HEK293 viability=12%
CSCC[C@H](NC(=O)[C@H](CC(C)C)NC(=O)CNC(=O)[C@H](Cc1ccc(O)cc1)NC(=O)[C@H](Cc1ccccc1)NC(=O)[C@H](CCCCN)NC(=O)[C@H](CC(N)=O)NC(=O)[C@@H]1CCCN1C(=O)[C@H](CC(=O)O)NC(=O)[C@H](C)NC(=O)[C@@H]1CCC(=O)N1)C(N)=O,.,.,.,.,13%[60.1 µM],.,
Cc1ccccc1NC(=O)Cn1c(CCC(=O)O)ccc1-c1cccs1,0%,90%,-22%,-2%,3%,.,
SMILES,Pol beta inh,POLI inh,Pol eta inh-1,WRN helicase inh,Pol kappa inh-1,Pol eta inh-2,others
O=C1NC(=S)S/C1=C\c1ccc(SCc2ccccc2)o1,14µM*,7.9µM*,18µM*,?,25µM*,?,
O=C(COC(=O)c1ccccc1Nc1cccc(C(F)(F)F)c1)NCc1ccco1,40µM*,?,20µM*,-30%,?,67*,
O=C(NNC(=O)c1ccccc1C(=O)O)c1cc2ccccc2o1,1%,?,0%,-10%,-8%,.,GALK inh confirm=33µM*;Redox cycling=0%;HEK293 viability=2%
CC(C)C(N)C(=O)O (centres undefined),.,.,.,.,3%[19.4 µM],.,
Cc1ccccc1C1CC(=O)Oc2ccc(O)cc21 (centres undefined),.,.,.,.,-19%,.,
C#Cc1ccc([C@H]2C=C(C(=O)OCC=C)O[C@@H](OCCCCO)C2)cc1,.,56µM*,32µM*,-14%[11.6 µM],?,67*,
COc1ccc(CN(Cc2ccccc2)C(=O)c2ccno2)cc1COc1ccc(NC(C)=O)cc1,.,40µM*,.,.,79µM*,?,
O=C(COC(=O)c1ccc(Cl)c(S(=O)(=O)N2CCOCC2)c1)NCc1ccco1,.,-10%,-6%,-7%,0%,.,
COC(=O)c1ccc(COc2ccc(/C=N/Nc3nc(C)cc(=O)[nH]3)cc2)cc1,20µM*,?,89µM*,-10%[11.6 µM],-7%,.,Pol kappa inh-2=?
O=C(COC(=O)c1ccc([N+](=O)[O-])s1)NNC(=O)c1ccccc1,.,?,?,10%,-19%,.,
CCC1CN(C(=O)Nc2ccc(C)c(F)c2)c2ccccc2S1 (centres undefined),20%,1%,-15%,.,-9%,.,
O=[N+]([O-])c1cc(Br)cc(C=Nc2ccc3c(c2)OCO3)c1O,25µM*,?,79µM*,-28%,?,76*,
O=C(NC1CCCCC1)N1CCCc2ccccc21,83%,16%,-10%,9%,-1%,.,
